Assay outcomes: PubChem BioAssay, The Scripps Research Institute Molecular Screening Center
GPR151 ag: activators of human GPR151, primary screen, cell-based, PathHunter beta-arrestin, luminescence. PathHunter beta-arrestin GPR151 cells. activation, % at 11.2 µM. 650,000 compounds, 1% hits; in the data active means activation above about 4.9%;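 further: 0% = median of compound wells and 100% = cells with positive control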
Target sequence (Q8TDV0 whole entry, looked up): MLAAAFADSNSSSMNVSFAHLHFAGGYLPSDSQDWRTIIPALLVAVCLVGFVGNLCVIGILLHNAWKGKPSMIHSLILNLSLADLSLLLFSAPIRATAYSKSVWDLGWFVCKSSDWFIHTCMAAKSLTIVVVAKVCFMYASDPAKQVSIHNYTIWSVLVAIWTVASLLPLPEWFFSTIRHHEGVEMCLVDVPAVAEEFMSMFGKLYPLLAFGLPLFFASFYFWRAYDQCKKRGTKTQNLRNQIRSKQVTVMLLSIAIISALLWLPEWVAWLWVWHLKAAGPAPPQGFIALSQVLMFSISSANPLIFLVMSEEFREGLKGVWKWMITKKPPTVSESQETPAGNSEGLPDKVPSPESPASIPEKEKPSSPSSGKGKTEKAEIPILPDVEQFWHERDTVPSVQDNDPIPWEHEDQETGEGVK
TEAD-YAP inh: TEAD-YAP interaction inhibition, primary screen, TEAD-YAP interaction inhibitor project, luminescence, HEK-TIYL cells; TEAD-Gal4/YAP UAS-luciferase luminescence; inhibition, % at 9.12 µM; 640,000 compounds, 1.4% hits; AID 1259422, 2018; in the data active means inhibition above about 32%;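 further: 0% = median of test compound wells and 100% = reference inhibitor wells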
MITF inh: MITF inhibitors, primary screen, biochemical, AlphaScreen, human; Microphthalmia-associated transcription factor (Homo sapiens), O75030; AlphaScreen MITF homodimerization, bead proximity signal; inhibition, % at 2.6 µM; 650,000 compounds, 0.91% hits; in the data active means inhibition above about 50%;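 further: 0% = vehicle wells with protein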
FBW7 act: FBW7 E3 ligase activators, primary screen, biochemical, AlphaScreen, human. 650,000 compounds, 0.13% hits. AlphaScreen FBW7–phospho-cyclin E peptide binding, activator screen. normalized activity (activation), % at 26.1 µM; in the data active means normalized activity above about 1.9%;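 further: purified mutant Fbw7 with reduced substrate affinity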
MITF confirm: MITF inhibitors, retest of hits, confirmation, biochemical, AlphaScreen, triplicate; 4,700 compounds, 16% hits; AlphaScreen MITF homodimerization, biotin/His-MITF beads; shares compounds with MITF inh; inhibition, % at 2.6 µM;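 active means inhibition above a cutoff derived from the DMSO control wells, cut at about 28% in these data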;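 further: 0% = MITF dimer wells with DMSO only; inhibitors lower the bead chemiluminescence by keeping MITF from dimerizing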
AS interf DR: AlphaScreen optical interference compounds, dose response, counter-screen, biochemical, HTS; shares compounds with MITF inh; AlphaScreen optical interference counterscreen, cell-free; IC50, µM; 480 compounds, 6% hits; call rule not given here
AlphaScreen intf2: AlphaScreen optical interference compounds, counter-screen for MITF inhibitor project, biochemical, triplicate | shares compounds with MITF inh | LysRS AlphaScreen counterscreen, signal interference | inhibition, % at 2.6 µM | 4,700 compounds, 7.6% hits | AID 1259376, 2018;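 active means inhibition above a cutoff derived from the DMSO control wells, cut at about 30% in these data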
Starred values were filed as active, the others as inactive; ! = a repeat was not active. Hits are enriched below; roughly 3.5% of the tested compounds scored in any of these assays.

What do the screens show for `CCN1CCN(CCCOc2ccccc2[N+](=O)[O-])CC1`?
GPR151 ag: 0; TEAD-YAP inh: 2; MITF inh: 74*; FBW7 act: 0; MITF confirm: 9; AlphaScreen intf2: 12

Results for C=CCNc1nc(Nc2ccccc2C)c2cnn(C)c2n1 ?
GPR151 ag: 4; TEAD-YAP inh: 0; MITF inh: 14; FBW7 act: 1

Results for O=C(O)c1cc(S(=O)(=O)Nc2ccc3cn[nH]c3c2)ccc1O ?
GPR151 ag: -1; TEAD-YAP inh: 19; MITF inh: 76*; FBW7 act: 0; MITF confirm: 52*; AS interf DR: >7; AlphaScreen intf2: 21

How did CCCCCC(=O)NNC(=O)c1ccc(-c2ccccc2)cc1 do in these assays?
GPR151 ag: -1; TEAD-YAP inh: -5; MITF inh: 76*; FBW7 act: 1; MITF confirm: 24; AlphaScreen intf2: -5

Results for COc1ccccc1NC(=S)c1ccccn1 ?
GPR151 ag: 1; TEAD-YAP inh: -38; MITF inh: 18; FBW7 act: 0

What do the screens show for `CC1CN(CCOCCOc2ccccc2-c2ccccc2)CC(C)O1` (stereo not given)?
GPR151 ag: 2; TEAD-YAP inh: -9; MITF inh: 72*; FBW7 act: 0; MITF confirm: 17; AlphaScreen intf2: 30

Results for O=C(CN1CCN(Cc2ccccc2)CC1)Nc1ccc(C(=O)N2CCCCC2)cc1 ?
GPR151 ag: 1; TEAD-YAP inh: 3; MITF inh: 65*; FBW7 act: 0; MITF confirm: 12; AlphaScreen intf2: -2

What do the screens show for `COc1ccc(C=O)cc1OS(=O)(=O)c1ccc(Cl)cc1`?
GPR151 ag: -1; TEAD-YAP inh: 25; MITF inh: 4; FBW7 act: 0

Results for O=C1c2c(O)cccc2Cc2cccc(O)c21 ?
GPR151 ag: -1; TEAD-YAP inh: 0; MITF inh: 86*!; FBW7 act: 0; MITF confirm: 116*; AS interf DR: >6.5; AlphaScreen intf2: -23

Results for Cc1ccc(NC(=O)CSc2nnc(-c3cccnc3)s2)cc1 ?
GPR151 ag: 2; TEAD-YAP inh: -3; MITF inh: 8; FBW7 act: 0

What do the screens show for `Cc1nc2c(c(N3CCCC3)n1)CN(CCS(=O)(=O)c1ccccc1)CC2`?
GPR151 ag: 2; TEAD-YAP inh: -9; MITF inh: -1; FBW7 act: 0

How did CCOC(=O)C(=O)NCC1CCCN1S(=O)(=O)c1cccs1 (stereo not given) do in these assays?
GPR151 ag: -1; TEAD-YAP inh: 2; MITF inh: 17; FBW7 act: 0

What do the screens show for `CCOc1ccc(/C=C(/C#N)C(=O)Nc2ccc(O)cc2)cc1OCC`?
GPR151 ag: 0; TEAD-YAP inh: 15; MITF inh: -2; FBW7 act: 0

What do the screens show for `O=C(/C=C/c1ccco1)Nc1c[nH]c(=O)[nH]c1=O`?
GPR151 ag: -1; TEAD-YAP inh: -23; MITF inh: 52*; FBW7 act: 1; MITF confirm: 32*; AS interf DR: >6.5; AlphaScreen intf2: 16

Results for Cc1ccc2[nH]c(=O)c(=O)[nH]c2c1 ?
GPR151 ag: 2; TEAD-YAP inh: 11; MITF inh: 82*; FBW7 act: 0; MITF confirm: 53*; AS interf DR: >12; AlphaScreen intf2: -2

Results for CN1CCN(C(=O)c2ccc(NC(=O)Cn3nc(-c4ccccc4F)ccc3=O)cc2)CC1 ?
GPR151 ag: -1; TEAD-YAP inh: 3; MITF inh: 16; FBW7 act: 0

What do the screens show for `COc1ccccc1NC(=O)C1=C(C)NC(SCc2ccccc2Cl)=C(C#N)C1c1ccccc1Cl` (stereo not given)?
GPR151 ag: 1; TEAD-YAP inh: 9; MITF inh: -5; FBW7 act: 0

How did CCOCCCNCC(=O)N1c2ccc(C)cc2C(C)CC1(C)C (stereo not given) do in these assays?
GPR151 ag: 1; TEAD-YAP inh: 5; MITF inh: 56*; FBW7 act: 0; MITF confirm: 17; AlphaScreen intf2: 9

What do the screens show for `NC(=O)c1cc(S(=O)(=O)Nc2ccccc2)ccc1O`?
GPR151 ag: 2; TEAD-YAP inh: -10; MITF inh: -3; FBW7 act: 0

How did CN(CCC#N)C(=O)COC(=O)c1c2c(nc3ccccc13)/C(=C/c1ccco1)CC2 do in these assays?
GPR151 ag: 1; TEAD-YAP inh: -25; MITF inh: 73*; FBW7 act: 0; MITF confirm: 80*; AS interf DR: >6.9; AlphaScreen intf2: -4

What do the screens show for `O=C(CN1CCN(C2CCCCC2)CC1)Nc1ccc(C(=O)N2CCOCC2)cc1`?
GPR151 ag: -1; TEAD-YAP inh: -1; MITF inh: 56*; FBW7 act: 1; MITF confirm: 10; AlphaScreen intf2: 13

How did CCN(CC)c1ncnc2sc(C(=O)N3CCCc4ccccc43)c(C)c12 do in these assays?
GPR151 ag: 1; TEAD-YAP inh: 0; MITF inh: 0; FBW7 act: 0

What do the screens show for `COc1cccc(CN(CCCN(C)C)C(=O)Nc2ccc(-c3cn[nH]c3)cc2OC)c1`?
GPR151 ag: 1; TEAD-YAP inh: -12; MITF inh: -10; FBW7 act: 0

What do the screens show for `CCOc1ccc(C2=NCC(CN3C(=O)C(=O)N(C4CCCC4)C3=O)S2)cc1` (stereo not given)?
GPR151 ag: 4; TEAD-YAP inh: -31; MITF inh: -7; FBW7 act: 0

What do the screens show for `COc1ccccc1N1C(=O)c2cccc3c(N(C)CCO)ccc(c23)C1=O`?
GPR151 ag: -1; TEAD-YAP inh: 2; MITF inh: 74*; FBW7 act: 0; MITF confirm: -1; AlphaScreen intf2: 1

How did O=C(Nc1cc(C(F)(F)F)ccc1Cl)c1nn2c(C(F)(F)F)cc(-c3ccccc3)nc2c1Cl do in these assays?
GPR151 ag: -1; TEAD-YAP inh: -1; MITF inh: 65*; FBW7 act: 0; MITF confirm: -1; AlphaScreen intf2: -1

What do the screens show for `c1ccc(CNc2nc(N3CCN(c4ccccn4)CC3)nc3nc[nH]c23)cc1`?
GPR151 ag: 0; TEAD-YAP inh: -6; MITF inh: 18; FBW7 act: 0
